Screens from PubChem BioAssay.
IL-1B inflam inh: blocks inflammasome-driven IL-1 beta release | THP-1 LPS/ATP IL-1B secretion, AlphaLISA, 16 h; stronger effect = lower value | activity change, % at 57.5 µM | actives 4.7% (n = 360,000) | AID 743279; in the data active = activity change below about -50%; inconclusive = mostly about -30% to -49%; note: % is set by controls: 0 for no effect and ±100 for the full control effect
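THP-1 cells pretreated 1 hr with compounds (up to 57.5 uM final), then stimulated with LPS (250 ng/mL final) plus ATP (1.25 mM final); secreted IL-1B measured by AlphaLISA after 16 hr, decreased signal indicating inhibition.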
ATXN viability: reduces viability in counter-screen for ATXN expression inhibitors. Potency, µM (highest dose often 56.7 µM), most hits filed as cytotoxic. actives 0.49% (n = 400,000). S2 cells (HEK-293 line with an ATXN2-luciferase reporter) viability, CellTiter-Fluor protease fluorescence, 24 h. AID 651635; note: potency is the fitted concentration of half-maximal effect; nearly all actives have a fitted effect of over 40% in size
HepG2 viability: HepG2 cytotoxicity, counter-screen for TGF-b inhibitors; HepG2 CAGA-GFP viability, ATP luminescence, 18 h; Potency, µM (series often up to 46.1 µM), for the others: at the top dose activity change, negative = cytotoxicity, actives largely listed as cytotoxic; actives 0.76% (n = 410,000); AID 588856; note: potency is the fitted concentration of half-maximal effect
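HepG2 CAGA-GFP cells (1000/well, DMEM with 1% FBS) received compound, then TGF-beta at 500 pg/mL final, and were incubated 18 hours at 37 degrees C. Viability was read by CellTiter-Glo luminescence. Media-only wells were set as complete cell-killing and DMSO as no toxicity.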
TGFb SMAD3 inh: inhibitors of TGF-b signaling; HepG2 CAGA-GFP TGF-b/SMAD3 reporter, GFP fluorescence, 18 h; TGF-beta stimulated, 500 pg/mL final; Potency, µM (doses to about 46.1 µM), without a hit: top-dose activity, negative = inhibition, hits mostly inhibitors; actives 1.2% (n = 410,000); note: potency is the fitted concentration of half-maximal effect; % is set by controls: 0 for no effect and ±100 for the full control effect; nearly all actives have a fitted effect of over 65% in size
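Read-out: total well GFP (ex488/em500-530) summed from mean per-cell fluorescence. Cells: HEPG2 CAGA-GFP, 1% FBS DMEM, 18 h at 37 degrees C with 500 pg/mL final TGF-beta. Unstimulated wells served as the full-inhibition control; stimulated DMSO wells = 0%.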
ATXN2 expr inh: ATXN2 expression inhibition; HEK-293 ATXN2-luciferase reporter, luminescence, 24 h; Potency, µM (titrated, usually from 57 µM), for inactives: at the highest dose activity change, negative = inhibition, usual class: inhibitors; actives 0.72% (n = 360,000); note: potency is the fitted concentration of half-maximal effect; % is set by controls: 0 for no effect and ±100 for the full control effect; nearly all actives have a fitted effect of over 55% in size
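qHTS (up to 57 uM final) was run with 24 h compound exposure of reporter cells at 37 °C. Each well was multiplexed: SteadyGlo luminescence measured ATXN2-luciferase expression after a fluorogenic Gly-Phe-AFC viability readout (25 uM final).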
* = called active by the depositor; i = inactive; ? = inconclusive; nt = not tested or not shown; [ ] = another dose, or the depositor's remark. The list is not random: actives were taken first. Their share in the collection is about 5.7%. Unless noted, calls come from the whole dose curve; as a rule, active = well fitted curve in the direction sought with a large enough effect; inconclusive = small, poorly fitted or top-dose-only effect, or another doubt; inactive = no such curve, though single readings can be large; an effect the other way counts as inactive or inconclusive.

SMILES	IL-1B inflam inh	ATXN viability	HepG2 viability	TGFb SMAD3 inh	ATXN2 expr inh
O=C(c1ccc2c(c1)OCCO2)N1CCN(c2ncc(C(F)(F)F)cc2Cl)CC1	5	i	-36%	-17%	-15%
CNc1nc(N/N=C/c2cc([N+](=O)[O-])ccc2F)nc(Nc2ccccc2)n1	-97*	?	-26%	-28%	nt
CC1CCN(S(=O)(=O)c2ccc3c(ccc(=O)n3CC(=O)Nc3cccc(F)c3)c2)CC1	nt	i	-26%	?	-9%
CN(C(=O)/C=C/c1cnc2ccccc2c1)C1CCCCC1	-58*	i	-6%	4%	-34%
O=C1/C(=C/c2cccc(Br)c2)SC(=S)N1CCC(=O)N(CCO)c1ccccc1	?	i	-43%	?	0%
Cn1cnc([N+](=O)[O-])c1Oc1ccc2ccccc2c1	-103*	?	-22%	?	?
O=C(O)c1ccc(N2C(=O)/C(=C/C=C/c3ccccc3)SC2=S)cc1	-5	i	-5%	-12%	3%
Cc1nnc2ccc(-c3cccc(NC(=O)c4ccc(Cl)nc4)c3)nn12	-23	i	15%	-1%	0%
Clc1nc(Nc2ccccc2)nc(Nc2ccccc2)n1	-100*	i	-25%	-11%	17%
COc1cccc(C(=O)NCC2Cc3c(F)ccc(-c4ncccn4)c3O2)c1OC (stereo unspecified)	nt	i	nt	nt	nt
CCCc1[nH]nc2c1C(c1ccsc1)C(C#N)=C(N)O2 (stereo unspecified)	-228*	i	26%	-23%	nt
CCN(CC)C(=O)C(C)N(C#N)c1nc(Cl)nc(N(C)C)n1 (stereo unspecified)	-98*	i	2%	-6%	-4%[11.3 µM]
O=C(Nc1ccc(Cl)cc1)Nc1ccccc1CC[N+](=O)[O-]	-15	i	4%	9%	-3%[11.3 µM]
Cc1ccccc1OCc1nnc(SCc2cc(=O)c3cccc(F)c3[nH]2)n1C	nt	?	-27%	-27%	-30%
O=C(O)c1cc2c(N3CCC(Cc4ccccc4)CC3)ncnc2s1	59	i	-19%	4%	4%
CCN(CC)S(=O)(=O)c1cc(NC(=O)COC(=O)c2c(C)noc2C)ccc1C	-50*	i	-22%	-13%	-38%
COc1ccccc1N(CC(=O)Nc1ccc(Br)cc1F)S(=O)(=O)c1cccs1	-54*	i	5%	?	-14%
C=CCCOc1ccccc1C(N)=O	12	i	0%	0%	10%
CN(C)c1ccnc2sc(C(=O)c3ccc(Br)cc3)c(N)c12	?	nt	1%	-7%	40%[11.3 µM]
N#C/C(=C\c1ccccc1)C(=O)N(c1ccccn1)C1CCCCC1	-98*	?	-68%	?	-2%
O=C(NCc1ccc2c(c1)CCN2C(=O)c1ccccc1)c1ccco1	nt	nt	-10%	24%	nt
CN(C)c1ccc(/C=C2\C=Nc3ccccc32)cc1	nt	nt	-40%	?	nt
Cc1cccc(CC2C(=O)Nc3ccccc32)c1 (stereo unspecified)	nt	nt	-33%	0%	nt
Cc1ccc(NC(=O)/C=C/c2cccc(C(F)(F)F)c2)cc1	-23	i	-1%	7%	-4%
COc1ccc(CNC(=O)C(c2ccco2)N(Cc2cccs2)C(=O)Cc2cccs2)cc1 (stereo unspecified)	-52*	?	-34%	-9%	-5%
SMILES	IL-1B inflam inh	ATXN viability	HepG2 viability	TGFb SMAD3 inh	ATXN2 expr inh
COc1ccc2c(Sc3ccccc3)c(C(=O)N3CCC(C)CC3)[nH]c2c1	nt	nt	-115%	14µM*	?
CN(C)CC1CCC/C(=C\c2ccc(OC(=O)/C=C/c3ccc(Cl)c(Cl)c3)cc2)C1=O (stereo unspecified)	?	?	-17%	0%	-12%
CC(=O)c1ccc(NC(=O)CSC2=Nc3ccccc3N=C(c3ccc(F)cc3)C2)cc1	nt	i	0%	?	15%
C=CCn1c(C)c(C(C)=O)cc(NC(=O)c2ccccc2)c1=O	-28	nt	-9%	0%	-26%
CC1CN(CC(=O)NCCc2ccncc2)Cc2ccccc2O1 (stereo unspecified)	nt	i	nt	nt	nt
CCCOc1ccccc1C1NC(=O)NC(C)=C1C(=O)OCc1ccccc1 (stereo unspecified)	-71*	i	-2%	0%	?
CC(C)(C)C1CCc2sc(-c3nnc(CCl)o3)cc2C1 (stereo unspecified)	?	?	-16%	17%	?
Cc1ccc2c(c1)C(c1ccc(F)cc1)N(C(=O)c1ccc(OC(C)C)cc1)CC(=O)N2 (stereo unspecified)	nt	?	-60%	0%	?
OCCN1CCN(Cc2ccc3c(c2)CN(Cc2cccn2-c2ccccn2)CCO3)CC1	nt	i	nt	nt	nt
CCN(CC)S(=O)(=O)c1ccc2c(c1)c(=O)c(C(=O)NCc1ccccc1Cl)cn2C	nt	i	5.6µM*	-40%	-9%
OC1(c2cccnc2)CCN(Cc2ccc3c(c2)CN(Cc2cccc(C(F)(F)F)c2)CCO3)CC1	nt	i	nt	nt	nt
CSc1nc2ccc3nc(NC(=O)c4ccc(C)cc4)sc3c2s1	-13	i	6%	6%	10%
O=C(NCc1ccccc1Cl)c1cccc(C(F)(F)F)c1	-80*	i	2%	8%	-8%
Clc1ccc(Nc2nc(NCCN3CCOCC3)nc(N3CCOCC3)n2)cc1	-67*	i	-25%	-10%	-24%
Cc1ccc(S(=O)(=O)N2CCN(c3nc(-c4cccs4)nc4ncccc34)CC2)cc1	nt	nt	-11%	0%	nt
CN(C)S(=O)(=O)c1ccc(N2CCCC2)c(C(=O)Nc2nc3ccccc3s2)c1	?	i	10%	?	29%
O=[N+]([O-])c1cc(S(=O)(=O)NCCN2CCOCC2)ccc1Cl	-84*	i	0%	11%	-8%
O=C(NCCN1CCC(n2c(=O)[nH]c3ccccc32)CC1)c1ccc(Cl)c(Cl)c1	nt	?	nt	nt	18µM*
CC1CCN(S(=O)(=O)c2cc(C(=O)Nc3ccc(Br)cc3F)n(C)c2)CC1	nt	i	-30%	11µM*	-15%
C(=C\c1ccnc2ccccc12)/c1ccc(N2CCN(c3ccc(/C=C/c4ccnc5ccccc45)cc3)CC2)cc1	nt	nt	-40%	-4%	nt
CCOC(=O)c1cc2[nH]c3ccccc3c2[n+](-c2ccc([N+](=O)[O-])cc2)c1N	-58*	?	-11%	?	-16%
CCCN(CC(=O)Nc1ccccc1OC)C(=O)Cn1[nH]c(=O)c2ccccc2c1=O	0	i	8%	-1%	5%
CN1CCN(S(=O)(=O)c2cccc(C(=O)Nc3cc(C(F)(F)F)ccc3N3CCCCC3)c2)CC1	-52*	i	-1%	18%	-22%
OC[C@@H]1CN(Cc2ccc(Cl)cc2)C[C@H](n2cnc3c(NC4CCC4)ncnc32)O1	-85*	i	-9%	5%	3%
